“And” between values parts separate entries of the source, which are not always exact repeats. Identical values can stand only once. Results filed as inconclusive are left out. A call without a number means that no potency is given here. Some compounds were tested as several samples or in several runs, with calls that do not always agree. The source made the active and inactive calls. Unless noted, calls come from the whole dose curve.

Chain of Thyrotropin-releasing hormone receptor (Homo sapiens) (P34981 whole entry, looked up): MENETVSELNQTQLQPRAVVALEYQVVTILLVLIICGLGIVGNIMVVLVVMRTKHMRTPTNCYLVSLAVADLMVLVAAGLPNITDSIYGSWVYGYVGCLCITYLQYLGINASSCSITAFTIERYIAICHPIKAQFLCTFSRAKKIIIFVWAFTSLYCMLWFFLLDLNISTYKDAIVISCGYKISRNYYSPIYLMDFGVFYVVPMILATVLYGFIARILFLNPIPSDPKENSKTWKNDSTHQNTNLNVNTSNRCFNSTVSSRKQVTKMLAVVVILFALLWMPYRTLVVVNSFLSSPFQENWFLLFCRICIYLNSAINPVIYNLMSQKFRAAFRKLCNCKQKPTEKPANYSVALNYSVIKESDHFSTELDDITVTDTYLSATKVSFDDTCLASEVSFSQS

In one test the target is Thyrotropin-releasing hormone receptor (Homo sapiens) (UniProt P34981). The test can be described thus: qHTS assay to identify small molecule antagonists of the thyrotropin-releasing hormone receptor (TRHR) signaling pathway (AID 1346877; active = well fitted inhibition curve with a large enough effect in the repeat runs, not every such curve was filed as active). The note with it: TRHR-HEK293, TRH-induced calcium fluorescence, antagonist mode; series mostly up to 51.3 µM; activity, negative = inhibition: at the top concentration. The method, boiled down:
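Antagonism is measured as suppression of the calcium response to 1 nM TRH in TRHR-HEK293 cells that have been dye-loaded for 2 h at 37 °C after overnight plating. Each compound is tested at 15 concentrations in triplicate.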
(In general: In qHTS, concentration-response curves come from the screen itself.)
Turning to `COP(=O)(OC)OC`, the Potency entry is “inactive”.
Same read-out and setting: the same measure for `Cc1ccc(OP(=O)(Oc2ccc(C)cc2)Oc2ccc(C)cc2)cc1`: “inactive”; for `CCC(C)(c1ccc(O)cc1)c1ccc(O)cc1`: “inactive”; for `O=C(O)C(F)(F)C(F)(F)C(F)(F)C(F)(F)C(F)(F)C(F)(F)C(F)(F)F`: “inactive”.
Same read-out and setting: the same measure for `c1ccc(-c2cccc(-c3ccccc3)c2)cc1`: “inactive”; for `CC(C)(OOC(C)(C)c1ccccc1)c1ccccc1`: “inactive”; for `CCOc1cc(Oc2ccc(C(F)(F)F)cc2Cl)ccc1[N+](=O)[O-]`: “inactive”.
On the same count and under the same terms, the value for `C#C[C@]1(O)CC[C@H]2[C@@H]3CCC4=CC(=O)CC[C@]4(C)[C@H]3CC[C@@]21C` was “inactive”; that for `CCOCN(C(=O)CCl)c1c(C)cccc1CC` was “inactive”; that for `Nc1ccncc1` was “inactive”.
As to `Cc1ccccc1[N+](=O)[O-]`, the Potency result is “inactive”.
Same read-out and setting: the value for `c1cc(OCC2CO2)ccc1Cc1ccc(OCC2CO2)cc1` (stereo unspecified) was “inactive”.
On the same count and under the same terms, the value for `O=Cc1ccco1` was “inactive”; that for `CCOc1cc(C=O)ccc1O` was “inactive”.
Still for that read-out and setting: the same measure for `Nc1ccc(Cl)c(Cl)c1`: “inactive”.
Take `CCC(CC)Nc1c([N+](=O)[O-])cc(C)c(C)c1[N+](=O)[O-]`: the Potency result is “inactive”.
Same read-out and setting: the value for `COc1ccc(C=O)cc1` was “inactive”.
The same measure, in the same setting: the value for `CCCCNC(=O)n1c(NC(=O)OC)nc2ccccc21` was “inactive”; that for `c1ccc(NNc2ccccc2)cc1` was “inactive”; that for `CC1(C)C(C=C(Cl)Cl)C1C(=O)OC(C#N)c1cccc(Oc2ccccc2)c1` (stereo unspecified) was “inactive”.
Regarding `CCCCCCCCCCCOC(=O)c1ccccc1C(=O)OCCCCCCCCCCC`, the Potency entry is “inactive”.
Same read-out and setting: the same measure for `N#CC(Br)Br`: “inactive”.
Still for that read-out and setting: the value for `C=CCN(CC=C)C(=O)C(Cl)Cl` was “inactive”; that for `CCOC(=O)C(C)OC(=O)c1cc(Oc2ccc(C(F)(F)F)cc2Cl)ccc1[N+](=O)[O-]` (stereo unspecified) was “inactive”.
Turning to `CCCCC(CC)COC(=O)c1ccc(C(=O)OCC(CC)CCCC)c(C(=O)OCC(CC)CCCC)c1` (stereo unspecified), the Potency entry is “inactive”.
As to `c1ccc(P(c2ccccc2)c2ccccc2)cc1`, the Potency result is “inactive”.
Turning to `Oc1c(Cl)c(Cl)c(Cl)c(Cl)c1Cl`, the “activity, negative = inhibition” value was -11.7% [at 23.6 µM] (inactive).
As to `Oc1cc(Cl)c(Cl)cc1Cl`, the Potency entry was “inactive”.
On the same count and under the same terms, the value for `NNC(=S)NN` was “inactive”.
Still for that read-out and setting: the same measure for `O=P(O)(O)CCCl`: “inactive”; for `Nc1ccc(-c2ccccc2)cc1`: “inactive”.
Same read-out and setting: the same measure for `N#Cc1cc(Br)c(O)c(Br)c1`: “inactive”; for `Cc1ccc2c(c1N)C(=O)c1ccccc1C2=O`: “inactive”.

The target is the same in the next test. The test can be described thus: qHTS assay to identify small molecule agonists of the thyrotropin-releasing hormone receptor (TRHR) signaling pathway (AID 1346891). The note with it: TRHR-HEK293 calcium fluorescence, agonist mode; series mostly up to 57.6 µM; activation: at the top concentration. In a few lines:
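Readout was intracellular calcium fluorescence in TRHR-Hek293 cells. Cells were incubated 18 h, dye-loaded 2 h at 37 °C, and treated with compound in agonist mode.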
Take `COP(=O)(OC)OC`: the “activation” value is 0.0253% (inactive).
`Cc1ccc(OP(=O)(Oc2ccc(C)cc2)Oc2ccc(C)cc2)cc1`: the Potency result is “inactive”.
The same measure, in the same setting: the value for `CCC(C)(c1ccc(O)cc1)c1ccc(O)cc1` was “inactive”.
Same read-out and setting: the value for `O=C(O)C(F)(F)C(F)(F)C(F)(F)C(F)(F)C(F)(F)C(F)(F)C(F)(F)F` was “inactive”.
For `c1ccc(-c2cccc(-c3ccccc3)c2)cc1`, the Potency result is “inactive”.
On the same count and under the same terms, the value for `CC(C)(OOC(C)(C)c1ccccc1)c1ccccc1` was “inactive”; that for `CCOc1cc(Oc2ccc(C(F)(F)F)cc2Cl)ccc1[N+](=O)[O-]` was “inactive”; that for `C#C[C@]1(O)CC[C@H]2[C@@H]3CCC4=CC(=O)CC[C@]4(C)[C@H]3CC[C@@]21C` was “inactive”.
Same read-out and setting: the value for `CCOCN(C(=O)CCl)c1c(C)cccc1CC` was “inactive”.
`Nc1ccncc1`: the Potency entry is “inactive”.
Still for that read-out and setting: the value for `Cc1ccccc1[N+](=O)[O-]` was “inactive”; that for `c1cc(OCC2CO2)ccc1Cc1ccc(OCC2CO2)cc1` (stereo unspecified) was “inactive”; that for `O=Cc1ccco1` was “inactive”.
`CCOc1cc(C=O)ccc1O`: the Potency entry was “inactive”.
Still for that read-out and setting: the value for `Nc1ccc(Cl)c(Cl)c1` was “inactive”; that for `CCC(CC)Nc1c([N+](=O)[O-])cc(C)c(C)c1[N+](=O)[O-]` was “inactive”; that for `COc1ccc(C=O)cc1` was “inactive”.
For the compound `CCCCNC(=O)n1c(NC(=O)OC)nc2ccccc21`, the Potency entry is “inactive”.
Same read-out and setting: the same measure for `c1ccc(NNc2ccccc2)cc1`: “inactive”.
Same read-out and setting: the value for `CC1(C)C(C=C(Cl)Cl)C1C(=O)OC(C#N)c1cccc(Oc2ccccc2)c1` (stereo unspecified) was “inactive”.
On the same count and under the same terms, the same measure for `CCCCCCCCCCCOC(=O)c1ccccc1C(=O)OCCCCCCCCCCC`: “inactive”; for `N#CC(Br)Br`: “inactive”; for `C=CCN(CC=C)C(=O)C(Cl)Cl`: “inactive”.
On to `CCOC(=O)C(C)OC(=O)c1cc(Oc2ccc(C(F)(F)F)cc2Cl)ccc1[N+](=O)[O-]` (stereo unspecified), for which the Potency entry was “inactive”.
On to `CCCCC(CC)COC(=O)c1ccc(C(=O)OCC(CC)CCCC)c(C(=O)OCC(CC)CCCC)c1` (stereo unspecified), for which the Potency result is “inactive”.
The same measure, in the same setting: the same measure for `c1ccc(P(c2ccccc2)c2ccccc2)cc1`: “inactive”.
In the case of `Oc1c(Cl)c(Cl)c(Cl)c(Cl)c1Cl`, the Potency result was “inactive”.
Still for that read-out and setting: the value for `Oc1cc(Cl)c(Cl)cc1Cl` was “inactive”.
On the same count and under the same terms, the same measure for `NNC(=S)NN`: “inactive”.
On the same count and under the same terms, the value for `O=P(O)(O)CCCl` was “inactive”; that for `Nc1ccc(-c2ccccc2)cc1` was “inactive”; that for `N#Cc1cc(Br)c(O)c(Br)c1` was “inactive”.
Take `Cc1ccc2c(c1N)C(=O)c1ccccc1C2=O`: the Potency result is “inactive”.

System in the next test: not listed separately
Put plainly: Human pregnane X receptor (PXR) small molecule agonists, qHTS cell viability counter screen (AID 1346977; active = well fitted cell-killing curve with a large enough effect in the repeat runs; note: nearly all actives have a fitted effect of over 50% in size; note: potency is the fitted concentration of half-maximal effect). The note with it: PXR-Luc HepG2 viability, CellTiter-Fluor, 24 h; series mostly up to 92.4 µM; activity change, negative = cytotoxicity: at the top concentration. In a few lines:
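In each well, the PXR reporter HepG2 line was checked for viability: CellTiter-Fluor reagent added 23hr post-dosing, fluorescence read after 1hr incubation at 37C.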
In the case of `COP(=O)(OC)OC`, the Potency is 44.7 µM (active) and inactive.
As to `Cc1ccc(OP(=O)(Oc2ccc(C)cc2)Oc2ccc(C)cc2)cc1`, the “activity change, negative = cytotoxicity” value was 0.285% (inactive).
Still for that read-out and setting: the same measure for `CCC(C)(c1ccc(O)cc1)c1ccc(O)cc1`: -24.9% (inactive).
In the case of `O=C(O)C(F)(F)C(F)(F)C(F)(F)C(F)(F)C(F)(F)C(F)(F)C(F)(F)F`, the Potency result is “inactive”.
On the same count and under the same terms, the same measure for `c1ccc(-c2cccc(-c3ccccc3)c2)cc1`: “inactive”; for `CC(C)(OOC(C)(C)c1ccccc1)c1ccccc1`: “inactive”.
Same read-out and setting: the value for `CCOc1cc(Oc2ccc(C(F)(F)F)cc2Cl)ccc1[N+](=O)[O-]` was “inactive”; that for `O=C(NC(=O)c1c(F)cccc1F)Nc1ccc(Cl)cc1` was “inactive”.
`C#C[C@]1(O)CC[C@H]2[C@@H]3CCC4=CC(=O)CC[C@]4(C)[C@H]3CC[C@@]21C`: the Potency result is “inactive”.
The same measure, in the same setting: the value for `Nc1ccncc1` was “inactive”; that for `Cc1ccccc1[N+](=O)[O-]` was “inactive”.
With `O=Cc1ccco1`, the “activity change, negative = cytotoxicity” value is -1.34% (inactive).
`CCOc1cc(C=O)ccc1O`: the Potency entry is “inactive”.
Same read-out and setting: the same measure for `Nc1ccc(Cl)c(Cl)c1`: “inactive”; for `CCC(CC)Nc1c([N+](=O)[O-])cc(C)c(C)c1[N+](=O)[O-]`: “inactive”; for `COc1ccc(C=O)cc1`: “inactive”.
The same measure, in the same setting: the same measure for `CCCCNC(=O)n1c(NC(=O)OC)nc2ccccc21`: “inactive”.
The same measure, in the same setting: the value for `c1ccc(NNc2ccccc2)cc1` was “inactive”.
Consider `CC1(C)C(C=C(Cl)Cl)C1C(=O)OC(C#N)c1cccc(Oc2ccccc2)c1` (stereo unspecified), for which the Potency result is “inactive”.
Still for that read-out and setting: the same measure for `CCCCCCCCC(=O)NCc1ccc(O)c(OC)c1`: “inactive”.
As for `Cc1c(COC(=O)[C@@H]2[C@H](/C=C(\Cl)C(F)(F)F)C2(C)C)cccc1-c1ccccc1`, the “activity change, negative = cytotoxicity” value is 16.9% (inactive).
Take `CC(C)c1ccc(CO)cc1`: the Potency result was “inactive”.
For `CCCCCCCCCCCOC(=O)c1ccccc1C(=O)OCCCCCCCCCCC`, the Potency entry was “inactive”.
On the same count and under the same terms, the same measure for `N#CC(Br)Br`: “inactive”; for `COc1ccc(C(CN(C)C)C2(O)CCCCC2)cc1` (stereo unspecified): “inactive”.
In the case of `C=CCN(CC=C)C(=O)C(Cl)Cl`, the Potency result was “inactive”.
Consider `CCOC(=O)C(C)OC(=O)c1cc(Oc2ccc(C(F)(F)F)cc2Cl)ccc1[N+](=O)[O-]` (stereo unspecified), for which the “activity change, negative = cytotoxicity” value was 3.24% (inactive).
On to `CCCCC(CC)COC(=O)c1ccc(C(=O)OCC(CC)CCCC)c(C(=O)OCC(CC)CCCC)c1` (stereo unspecified), for which the Potency entry was “inactive”.
Still for that read-out and setting: the same measure for `c1ccc(P(c2ccccc2)c2ccccc2)cc1`: “inactive”.
As to `Oc1cc(Cl)c(Cl)cc1Cl`, the “activity change, negative = cytotoxicity” value was -21.2% (inactive).
`NNC(=S)NN`: the “activity change, negative = cytotoxicity” value is 0.957% (inactive).
On to `O=P(O)(O)CCCl`, for which the Potency entry is “inactive”.
For `Nc1ccc(-c2ccccc2)cc1`, the “activity change, negative = cytotoxicity” value was 7.87% (inactive).
`N#Cc1cc(Br)c(O)c(Br)c1`: the Potency entry is “inactive”.
The same measure, in the same setting: the value for `Cc1ccc2c(c1N)C(=O)c1ccccc1C2=O` was 19.1 µM (active) and 27.3 µM (active).

These data come from PubChem BioAssay (Tox21).
